Reference: PubChem BioAssay (EPA / NIEHS)
Inconclusive results are not listed. Calls of active or inactive are those of the source. The calls were made as follows, unless noted: active = hit-call score of the fitted dose curve at least 0.9, where 1 is the maximum; inconclusive = response in the unintended direction; inactive = score below 0.9.

target: human Tyrosine Protein Kinase Receptor Tie-2 (Tie2), TEK (gene 7010) (UniProt Q02763); assay: NVS_ENZ_hTie2: NovaScreen (NVS) Enzymatic Assay for human Tyrosine Protein Kinase Receptor Tie-2 (Tie2) (AID 2283225)
Sequence (Q02763 whole entry, looked up): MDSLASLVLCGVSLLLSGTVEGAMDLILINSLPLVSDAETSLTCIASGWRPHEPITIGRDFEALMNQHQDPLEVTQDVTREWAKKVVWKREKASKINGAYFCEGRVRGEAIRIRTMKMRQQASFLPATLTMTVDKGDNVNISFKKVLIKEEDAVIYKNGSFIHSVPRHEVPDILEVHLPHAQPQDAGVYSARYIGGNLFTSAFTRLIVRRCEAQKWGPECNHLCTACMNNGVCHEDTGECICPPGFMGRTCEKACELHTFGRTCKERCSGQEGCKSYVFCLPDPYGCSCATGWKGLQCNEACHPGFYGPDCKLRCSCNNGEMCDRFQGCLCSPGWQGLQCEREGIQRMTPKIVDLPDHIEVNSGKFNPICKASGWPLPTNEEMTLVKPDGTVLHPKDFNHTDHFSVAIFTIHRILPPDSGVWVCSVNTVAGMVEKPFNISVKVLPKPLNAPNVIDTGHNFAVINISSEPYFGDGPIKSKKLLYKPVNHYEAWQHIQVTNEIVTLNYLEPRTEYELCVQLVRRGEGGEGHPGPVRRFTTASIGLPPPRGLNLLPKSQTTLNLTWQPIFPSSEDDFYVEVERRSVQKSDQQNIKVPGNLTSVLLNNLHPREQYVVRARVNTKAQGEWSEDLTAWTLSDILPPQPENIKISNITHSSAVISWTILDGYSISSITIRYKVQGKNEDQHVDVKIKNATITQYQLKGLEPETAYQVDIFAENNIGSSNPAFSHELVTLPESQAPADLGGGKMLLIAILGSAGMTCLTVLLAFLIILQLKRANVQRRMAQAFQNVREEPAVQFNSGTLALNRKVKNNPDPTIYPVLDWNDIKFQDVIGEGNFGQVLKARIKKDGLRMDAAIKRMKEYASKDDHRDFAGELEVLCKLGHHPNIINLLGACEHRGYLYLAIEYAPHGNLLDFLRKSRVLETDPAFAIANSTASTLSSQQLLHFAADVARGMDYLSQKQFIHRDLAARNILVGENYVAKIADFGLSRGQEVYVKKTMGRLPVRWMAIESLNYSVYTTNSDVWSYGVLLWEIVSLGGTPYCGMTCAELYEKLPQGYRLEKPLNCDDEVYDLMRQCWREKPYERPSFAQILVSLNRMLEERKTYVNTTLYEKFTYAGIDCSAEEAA
Method in brief: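 Substrate and product were separated by mobility shift and detected by fluorescence after a 1-hour reaction with recombinant Tie2. Chemicals passing a 25 uM single-point screen were titrated to a maximum of 50 uM. Results were normalized to DMSO baseline.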

SMILES | outcome
CCCCCCCC(=O)O | inactive
CC[C@H](C)C(=O)O[C@H]1C[C@@H](C)C=C2C=C[C@H](C)[C@H](CC[C@@H]3C[C@@H](O)CC(=O)O3)[C@H]21 | inactive
CCN(CC)CCNc1ccc(CNC=O)c2sc3ccc(OC)cc3c(=O)c12 | inactive
CN(C)C(=O)NC1(c2ccccc2)CCN(CC[C@@]2(c3ccc(F)c(F)c3)CN(C(=O)c3ccccc3)CCO2)CC1 | inactive

target: human Neonicotinoid receptor (NNR), CHRNA2 (gene 1135) (UniProt Q15822); assay: NVS_LGIC_hNNR_NBungSens: NovaScreen (NVS) Ligand-Gated Ion Channel Assay for human Neonicotinoid receptor (NNR) (AID 2283313)
Sequence (Q15822 whole entry, looked up): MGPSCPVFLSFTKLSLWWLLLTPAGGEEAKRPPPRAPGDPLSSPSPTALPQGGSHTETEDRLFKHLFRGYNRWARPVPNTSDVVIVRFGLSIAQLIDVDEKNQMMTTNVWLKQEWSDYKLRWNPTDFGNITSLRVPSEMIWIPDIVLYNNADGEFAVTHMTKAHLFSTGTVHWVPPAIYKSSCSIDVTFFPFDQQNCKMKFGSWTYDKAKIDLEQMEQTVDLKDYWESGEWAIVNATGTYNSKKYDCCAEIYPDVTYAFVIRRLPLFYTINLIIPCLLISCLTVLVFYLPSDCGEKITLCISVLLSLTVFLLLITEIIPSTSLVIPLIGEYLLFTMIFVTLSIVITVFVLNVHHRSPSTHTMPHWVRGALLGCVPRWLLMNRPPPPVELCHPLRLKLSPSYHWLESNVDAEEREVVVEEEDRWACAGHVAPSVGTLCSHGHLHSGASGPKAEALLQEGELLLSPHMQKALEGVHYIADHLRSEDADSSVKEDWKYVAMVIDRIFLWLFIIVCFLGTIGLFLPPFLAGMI
Method in brief: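 Compounds first screened in duplicate at 25 uM, then actives re-tested in single-replicate dose series up to 50 uM. Binding measured as displacement of specific radioligand from neuroblastoma membrane receptors after 2 h, scintillation read on filters.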

SMILES | AC50 | outcome
CCCCCCCC(=O)O | 37.4 µM (active) | 
CN1CCC[C@H]1c1cccnc1 | 1.3 µM (active) | 
CCN(CC)CCNc1ccc(CNC=O)c2sc3ccc(OC)cc3c(=O)c12 |  | inactive

tested on: not listed separately; assay: CCTE_Harrill_HTTr_Apoptosis_PRF_DMEM_12hr: (Pilot) CCTE's 12-hour Apoptosis Assessment for the High-Throughput Transcriptomics (HTTr) Platform, in MCF-7 cells cultured in phenol red-free DMEM + 10% charcoal-stripped fetal bovine serum, Harrill Lab (AID 2283985; active = hit-call score of the fitted dose curve at least 0.9, where 1 is the maximum; inactive = score below 0.9)
Method in brief: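 Caspase-3/7 activity by CellEvent Green high content imaging after 12 h compound exposure (eight concentrations) in MCF-7 grown in phenol red-free DMEM plus 10% charcoal-stripped serum; DMSO as baseline.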

SMILES | outcome | AC50
Nc1nc(Cl)nc2c1ncn2[C@H]1C[C@H](O)[C@@H](CO)O1 | inactive | 
CC(C)CCCCCCc1ccc(O)cc1 |  | 61.8 µM (active)
CC[C@H](C)C(=O)O[C@H]1C[C@@H](C)C=C2C=C[C@H](C)[C@H](CC[C@@H]3C[C@@H](O)CC(=O)O3)[C@H]21 | inactive | 
